Target: T1, TALE1-HN (CACNA1C site 1 activator) (Xanthomonas (engineered), UniProt P14727 SEQ:1-983)
T1 chain: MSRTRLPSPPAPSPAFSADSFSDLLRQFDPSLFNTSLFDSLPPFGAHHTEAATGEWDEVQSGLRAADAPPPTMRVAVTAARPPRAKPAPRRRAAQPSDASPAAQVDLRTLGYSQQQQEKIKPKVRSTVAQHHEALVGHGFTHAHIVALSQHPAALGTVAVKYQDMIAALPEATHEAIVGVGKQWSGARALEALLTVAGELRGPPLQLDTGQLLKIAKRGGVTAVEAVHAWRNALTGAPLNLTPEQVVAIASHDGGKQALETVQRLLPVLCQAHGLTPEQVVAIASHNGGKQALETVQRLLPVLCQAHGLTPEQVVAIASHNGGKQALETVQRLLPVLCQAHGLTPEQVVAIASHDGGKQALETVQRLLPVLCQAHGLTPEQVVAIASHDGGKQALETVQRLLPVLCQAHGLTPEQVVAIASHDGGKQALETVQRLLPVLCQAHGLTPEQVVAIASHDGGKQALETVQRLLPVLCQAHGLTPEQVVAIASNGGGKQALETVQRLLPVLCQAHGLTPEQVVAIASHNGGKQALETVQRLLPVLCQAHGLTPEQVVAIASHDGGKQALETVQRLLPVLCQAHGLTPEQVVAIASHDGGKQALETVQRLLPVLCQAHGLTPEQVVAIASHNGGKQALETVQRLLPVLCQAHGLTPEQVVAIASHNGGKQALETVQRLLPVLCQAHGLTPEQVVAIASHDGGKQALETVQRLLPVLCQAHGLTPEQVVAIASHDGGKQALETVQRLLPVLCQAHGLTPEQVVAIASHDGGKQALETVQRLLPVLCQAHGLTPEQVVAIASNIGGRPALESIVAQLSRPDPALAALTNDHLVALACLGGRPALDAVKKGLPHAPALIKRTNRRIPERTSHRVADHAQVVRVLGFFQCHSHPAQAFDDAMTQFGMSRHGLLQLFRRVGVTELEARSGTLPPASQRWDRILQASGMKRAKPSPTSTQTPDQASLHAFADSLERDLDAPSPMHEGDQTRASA
Assay: cell_activity; luciferase reporter
Conditions: tags: VP64, 2A-GFP; dsDNA, one strand shown
Experimental: TALEs using NN, NK, NH, and HN as the G-targeting RVD were synthesized to target two distinct 18 bp target sites in the human CACNA1C locus. Changes in mRNA are measured using qRT-PCR as described previously. VP64, VP64 transcription activation domain. All results are collected from three independent experiments in HEK 293FT cells. Error bars indicate s.e.m.; n=3. FIG. 19(b) discloses SEQ ID NOS 63 and 62, respectively, in order of appearance.
To determine whether NH and HN are suitable replacements for NN as the G-specific RVD, specificity and activity strength of NN, NK, NH, and HN were directly compared. Two 18 bp targets within the CACNA1C locus in the human genome were chosen and four TALEs for each target were constructed, using NN, NK, NH, or HN as the G-targeting RVD (FIG. 19a). […] For each CACNA1C target site, four luciferase reporters were constructed: wild type genomic target, and wild type target with 2, 4, or all guanines mutated into adenines (FIG. 19a, G-to-A reporters), and compared the activity of each TALE using these reporters (FIG. 19a). […] Thus, focus was placed on the RVDs NN, NK, and NH in subsequent experiments to assess their usefulness in modulating transcription at endogenous human genome targets.

Sequence	binding signal
TCAACCCCTGCCGGCCCA	30.8 % reduction vs wild-type site

Reference: patent US20140271602, “NUCLEOTIDE-SPECIFIC RECOGNITION SEQUENCES FOR DESIGNER TAL EFFECTORS” (THE BROAD INSTITUTE INC., published 2014)
